FLuc counter: inhibits or activates purified firefly luciferase, miR-21 counter-screen | Potency, µM (series often up to 57.5 µM), without a hit: top-dose activity change, negative = inhibition, hits mostly inhibitors | purified FLuc, Km substrates, luminescence inhibition | actives 6.9% (n = 360,000) | P08659;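 also: plate controls were vehicle for no effect and reference inhibitor for full effect; nearly all actives have a fitted effect of over 55% in size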
Target sequence (P08659 whole entry, looked up): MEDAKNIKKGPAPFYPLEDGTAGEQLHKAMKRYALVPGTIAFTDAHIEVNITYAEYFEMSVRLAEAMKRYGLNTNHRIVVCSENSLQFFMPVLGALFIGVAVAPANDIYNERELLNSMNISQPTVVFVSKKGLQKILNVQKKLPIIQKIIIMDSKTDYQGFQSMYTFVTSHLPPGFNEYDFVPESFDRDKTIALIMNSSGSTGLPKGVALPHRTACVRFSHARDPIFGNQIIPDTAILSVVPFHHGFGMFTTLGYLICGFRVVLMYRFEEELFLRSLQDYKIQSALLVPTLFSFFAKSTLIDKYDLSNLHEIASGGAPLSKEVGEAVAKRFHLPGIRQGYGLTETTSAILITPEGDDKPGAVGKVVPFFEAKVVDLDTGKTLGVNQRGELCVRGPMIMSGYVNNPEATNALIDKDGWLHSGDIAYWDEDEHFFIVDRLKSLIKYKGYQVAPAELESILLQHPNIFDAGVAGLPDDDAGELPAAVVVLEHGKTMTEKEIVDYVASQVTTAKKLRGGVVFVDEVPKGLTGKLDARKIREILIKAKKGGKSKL
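Purified P. pyralis luciferase, 10 nM final, with Km-level 10 uM D-luciferin and 10 uM ATP in 50 mM Tris acetate pH 7.5, 10 mM Mg acetate, 0.01% Tween-20, 0.05% BSA; 6-point qHTS titration about 60 µM downward; luminescence read.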
Luc counter: blocks Kinase-Glo luciferase, a counter-screen artifact; Kinase-Glo luciferase, ATP luminescence, 8 min; Potency, µM (titrated, usually from 38.3 µM), without a hit: at the top dose activity change, negative = inhibition, hits mostly inhibitors; actives 0.28% (n = 200,000); AID 1379; also: % is scaled to controls: 0 for no effect and ±100 for the full control effect; nearly all actives have a fitted effect of over 60% in size
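Compounds were added to a substrate mix at pH 7.2 (50 mM imidazole, 10 uM ATP, within the enzyme's linear range), followed by Kinase-Glo detection reagent; luminescence was measured after 8 minutes at ambient temperature.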
ELG1 genotox: inducers of genotoxicity in HEK293T ELG1-luciferase cells. AID 504466. Potency, µM (series often up to 46 µM), inactives show at the top dose activity change, positive = activation, usual class: activators. HEK293T ELG1-luciferase reporter, luminescence, 16 h. actives 1.3% (n = 330,000); also: % of control where 0% means no effect; nearly all actives have a fitted effect of over 60% in size
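HEK293T cells expressing luciferase-tagged ELG1 were treated with compound or DMSO for 16 hr at 37°C. Luciferase activity was then read after 30 min with ONE-Glo at room temperature; rising signal flags genetic stress.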
SMN2 splice enh: enhancers of SMN2 splice variant expression. HEK293 SMN2-luciferase splicing reporter, luminescence, 30-36 h. Potency, µM (highest dose often 46.1 µM), for the others: top-dose activity change, positive = activation, most hits filed as activators. actives 2.8% (n = 210,000); also: % of control where 0% means no effect; nearly all actives have a fitted effect of over 55% in size
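HEK293 cells carry an SMN2 […]–luciferase reporter in which exon 7 inclusion puts luciferase in frame. Cells were plated 10-12 h before compound addition, then incubated 30-36 h at 37C. ONE-Glo luminescence was read; sodium butyrate at 4.5 mM final served as control.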
Rab9 prom act: Rab9 promoter activation | actives 2.8% (n = 320,000) | Potency, µM (series often up to 9.22 µM), for inactives: at the highest dose activation, negative = inhibition, most hits filed as activators | AID 485297 | Huh7 Rab9 promoter-luciferase reporter, luminescence, 24 h; also: % of control where 0% means no effect; nearly all actives have a fitted effect of over 60% in size
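Rab9 promoter-driven luciferase in stably transfected Huh7 cells; 1500 cells/well rested 2 h, exposed to compound in DMSO for 24 h at 37 °C, 5% CO2. Luminescence read 10 min after adding luciferase reagent at ambient temperature.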
NPC1 promoter act: NPC1 promoter activation; Potency, µM (doses to about 9.22 µM), for inactives: at the top dose activation, most hits filed as activators; AID 485313; actives 2.4% (n = 320,000); Huh7 NPC1 promoter luciferase reporter, 24 h; also: % of control where 0% means no effect; nearly all actives have a fitted effect of over 60% in size
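Compounds in DMSO were transferred onto Huh7 NPC1-luciferase reporter cells pre-incubated 2 h; after 24 h at 37 °C, Amplite reagent was dispensed and luminescence recorded 10 min later.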
Starred values were filed as active, the others as inactive. An excerpt weighted towards active compounds, which were near 7.3% of everything screened. Calls follow the shape of the dose curve; as a rule, active = well fitted curve in the direction sought with a large enough effect; inconclusive = small, poorly fitted or top-dose-only effect, or another doubt; inactive = no such curve, though single readings can be large; an effect the other way counts as inactive or inconclusive. Potency is read from the fitted curve at half-maximal effect.

For O=C(NCc1ccco1)c1ccc(-c2ccc(Cl)cc2)o1 the results were FLuc counter 15µM*, Luc counter -6%, ELG1 genotox 3%, SMN2 splice enh -10%, Rab9 prom act 25% and NPC1 promoter act 18%.
`CCCOc1ccc(-c2nc(N3CCN(C)CC3)c3ccccc3n2)cc1` gave FLuc counter 4.8µM*, ELG1 genotox inconclusive, Rab9 prom act 3.2µM* and NPC1 promoter act inconclusive.
Screening Cc1ccccc1Cn1nnc(-c2cccc(C(=O)O)c2)n1 returned FLuc counter 4.3µM*, Luc counter -1%, ELG1 genotox 1.6µM*, SMN2 splice enh 7.9µM*, Rab9 prom act 0.79µM* and NPC1 promoter act 0.45µM*.
For O=C(NCc1ccc(F)cc1)c1ccc2c(Cl)c3c(nc2c1)CCCC3 the results were FLuc counter -2% and SMN2 splice enh -15%.
For Cc1onc2c(=O)n(-c3ccccc3)nc(-c3ccccc3)c12 the results were FLuc counter 0%, ELG1 genotox 0%, Rab9 prom act -6% and NPC1 promoter act -1%.
`Cc1cc(COc2ccccc2OCc2cc(C)no2)on1` gave FLuc counter 1%, Luc counter 0%, ELG1 genotox -4%, SMN2 splice enh 1%, Rab9 prom act -3% and NPC1 promoter act 3%.
`COc1cccc(C(=O)Nc2cccc(SC)c2)c1` gave FLuc counter 9.5µM*, Luc counter -11%, ELG1 genotox 9.2µM*, SMN2 splice enh inconclusive, Rab9 prom act inconclusive and NPC1 promoter act 24%.
`N#C/C(=C\c1c(Cl)cccc1Cl)c1nc2ccccc2[nH]1` gave FLuc counter inconclusive, ELG1 genotox -4%, Rab9 prom act -2% and NPC1 promoter act 4%.
`C/C(=N\NC(=O)c1ccccc1)c1ccccc1Br` gave FLuc counter 15µM*, Luc counter -5%, ELG1 genotox inconclusive, SMN2 splice enh inconclusive, Rab9 prom act inconclusive and NPC1 promoter act inconclusive.
Screening NCCOc1ccccc1OCCN returned FLuc counter 0%, Luc counter 7%, ELG1 genotox 9%, SMN2 splice enh -11%, Rab9 prom act -8% and NPC1 promoter act 1%.
Screening Cc1ccccc1CNC(=O)c1ccc(NC(=O)c2nsc3ccccc23)cc1 returned FLuc counter 6.7µM*.
`CCOC(=O)c1ccc(-c2ccc(CO)o2)cc1` gave FLuc counter 11µM*, Luc counter -4%, ELG1 genotox inconclusive, SMN2 splice enh 7.9µM*, Rab9 prom act 1.6µM* and NPC1 promoter act 1.1µM*.
Screening Cc1ccc(C(=O)Nc2cccc3cccnc23)cc1Cl returned FLuc counter 11µM* and SMN2 splice enh -13%.
Screening Cc1ccc(N2CCN(S(=O)(=O)c3nnc(NC(=O)c4ccc(C(C)C)cc4)s3)CC2)cc1 returned FLuc counter 5%.
Screening CCCCNC(=S)N/N=C/c1sccc1C returned FLuc counter -13%, Luc counter 0%, ELG1 genotox 3%, SMN2 splice enh 25%, Rab9 prom act 0% and NPC1 promoter act 10%.
CC(C)(C)NC(=S)NNC(=O)c1ccccc1Cl was read as FLuc counter 1%, Luc counter 3%, ELG1 genotox 3%, SMN2 splice enh 21%, Rab9 prom act -3% and NPC1 promoter act -3%.
CC1CSc2ccccc2NC1=S (stereo not drawn) was read as FLuc counter -1%, Luc counter -3%, ELG1 genotox -6%, SMN2 splice enh 7%, Rab9 prom act 1% and NPC1 promoter act -1%.
Screening CC(C)(C)C(=O)Nc1nc2ccc(S(C)(=O)=O)cc2s1 returned FLuc counter inconclusive, Luc counter -1%, ELG1 genotox 6%, SMN2 splice enh 7.9µM*, Rab9 prom act 1.8µM* and NPC1 promoter act inconclusive.
For Cc1ccc(C=C2C(=O)c3ccccc3C2=O)s1 the results were FLuc counter 0.85µM*, Luc counter 7.1µM*, ELG1 genotox inconclusive, SMN2 splice enh 16%, Rab9 prom act 9% and NPC1 promoter act 1%.
`CC(C)(CO)CNC(=O)CCc1nnc(CCCc2ccccc2)o1` gave FLuc counter -15%, Luc counter -1%, ELG1 genotox 4%, Rab9 prom act 12% and NPC1 promoter act -1%.
Screening Cc1nnc(N2CCC(C(=O)N3CCCCC3)CC2)c2nn(-c3ccc(Cl)cc3)c(C)c12 returned FLuc counter -1%, ELG1 genotox -5%, Rab9 prom act -11% and NPC1 promoter act -3%.
CCCc1cc(C(=O)Nc2nccs2)cs1 was read as FLuc counter 1.9µM*, Luc counter -15%, ELG1 genotox 1.3µM*, SMN2 splice enh 4µM*, Rab9 prom act 1.3µM* and NPC1 promoter act 1.8µM*.
Screening COc1ccc(/C=N/NC(=O)c2ccncc2)cc1[N+](=O)[O-] returned FLuc counter 4%, Luc counter 3%, ELG1 genotox -13%, SMN2 splice enh -5%, Rab9 prom act -5% and NPC1 promoter act -7%.
Screening O=C(c1ccc(COc2ccc(Br)cc2)o1)N1N=C(C(F)F)CC1(O)C(F)F (stereo not drawn) returned FLuc counter -9%, Luc counter 0%, ELG1 genotox -7%, SMN2 splice enh -46%, Rab9 prom act -2% and NPC1 promoter act 7%.
Screening CN(C)S(=O)(=O)c1ccc(C(=O)Nc2ccc(OCC(=O)N3CCOCC3)cc2)cc1 returned FLuc counter 15µM*, Luc counter 0%, ELG1 genotox 4%, SMN2 splice enh 0%, Rab9 prom act 9% and NPC1 promoter act 2%.
`CCOC(=O)c1ccc(N=Cc2nc(-c3ccccc3)oc2OC(C)=O)cc1` gave FLuc counter inconclusive, Luc counter -3%, ELG1 genotox 9%, SMN2 splice enh inconclusive, Rab9 prom act 1% and NPC1 promoter act -4%.
